# Source: PubChem BioAssay AID1851 (National Center for Advancing Translational Sciences (NCATS), 2009)
# Values joined by “and” are separate entries in the source; they are usually repeats but may differ in a detail not shown here. Equal entries are not always repeated. Screen size: about 16,000 compounds; about 4,000 (25%) were called active. Not shown: some 26% with an inconclusive outcome. The call rests on the fitted dose curve; in most records, active means well fitted curve in the direction sought with a large enough effect; inconclusive means small, poorly fitted or top-dose-only effect, or effect the other way; inactive means no such curve, though single readings can be large or run the other way. Only a sample is shown. Some structures have more than one record in an assay (separate samples or runs), and their calls can disagree.
# Target: Cytochrome P450 2C9 (Homo sapiens) (UniProt P11712)
# Sequence (P11712 whole entry, looked up): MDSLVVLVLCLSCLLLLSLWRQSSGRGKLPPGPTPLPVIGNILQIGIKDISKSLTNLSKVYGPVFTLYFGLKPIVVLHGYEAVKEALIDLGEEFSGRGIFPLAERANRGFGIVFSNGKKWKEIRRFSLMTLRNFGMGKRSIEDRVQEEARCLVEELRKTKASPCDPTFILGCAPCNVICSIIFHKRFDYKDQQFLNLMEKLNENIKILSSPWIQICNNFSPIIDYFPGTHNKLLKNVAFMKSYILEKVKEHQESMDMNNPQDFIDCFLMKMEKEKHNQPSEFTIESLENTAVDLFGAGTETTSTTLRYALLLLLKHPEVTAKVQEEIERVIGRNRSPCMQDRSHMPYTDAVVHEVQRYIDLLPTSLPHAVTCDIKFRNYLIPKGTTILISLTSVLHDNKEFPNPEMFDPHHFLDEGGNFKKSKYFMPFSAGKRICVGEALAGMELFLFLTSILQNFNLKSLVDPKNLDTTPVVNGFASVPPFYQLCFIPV
# Assay: Cytochrome panel assay with activity outcomes
# Settings: recombinant CYP, pro-luciferin dealkylation, luminescence, p450-cyp2c9; series mostly up to 57.1 µM; activity, negative = inhibition: at the top concentration
# On the % scale 0 is the no-effect control and ±100 the full control effect.
SMILES,AC50,"activity, negative = inhibition"
O=C(O)CCCSc1nc2ccccc2s1,–,-7.61% [at 11.4 µM] (inactive)
CC(=O)[C@@H]1[C@@H]2C(=O)N(C3CCCCC3)C(=O)[C@@H]2C2c3ccccc3C=CN21 (stereo partly drawn),15.8 µM (active),–
CC(=O)c1c(C(C)=O)c(C)n(NC(=O)c2ccncc2)c1C,1.58 µM (active),–
Cc1ccc(NC(=O)CCc2c(C)nc3ncnn3c2C)nc1,–,-5.57% (inactive)
CCCCn1c(NCc2ccccc2NS(=O)(=O)c2ccc(C)cc2)nc2ccccc21,1.58 µM (active),–
COc1ccc(CO/N=C/c2c(C)[nH]c(=O)[nH]c2=O)cc1,–,-23.5% (inactive)
Cc1cc(F)ccc1S(=O)(=O)Nc1ccccc1C(=O)Nc1ccccc1N1CCOCC1,0.447 µM (active),–
CCn1c(SCc2ccc(C#N)cc2)nnc1-c1ccc(S(=O)(=O)N2CCCCC2)cc1,4.47 µM (active),–
COc1ccc(/C(O)=C2/C(=O)C(=O)N(CCCC(=O)O)C2c2ccc(OC)cc2)cc1 (stereo not drawn),–,-15.5% (inactive)
Nc1nc(Cl)nc2c1ncn2[C@@H]1O[C@@H](COP(=O)(O)OP(=O)(O)OP(=O)(O)O)[C@@H](O)[C@H]1O,–,18.3% (inactive)
COc1ccccc1CC(=O)Nc1cc2oc3ccccc3c2cc1OC,3.98 µM (active),–
Cc1ccc(S(=O)(=O)Nc2ccccc2C(=O)c2ccc(C)c(C)c2)cc1,–,5.56% [at 11.4 µM] (inactive)
CCN(CC)CCN1C(=O)c2cccc3cc(N)cc(c23)C1=O,–,13.4% [at 11.4 µM] (inactive)
CC(C)N(CCC(=O)c1ccc2ccccc2c1)Cc1ccccc1,12.6 µM (active) and inactive,–
CCN1C(=O)[C@H]2[C@@H]3[C@H](O)[C@H](O)CC(=O)[C@H]3CC[C@H]2C1=O,–,17.2% [at 11.4 µM] (inactive) and 0.779% [at 11.4 µM] (inactive)
Cc1ccc(-n2nc(C)c3c2OC(N)=C(C#N)C3c2ccco2)cc1 (stereo not drawn),6.31 µM (active),–
COc1ccc(CNC(=O)c2csc(Cc3ccc(Cl)cc3)n2)cc1,3.98 µM (active),–
O=C1CC(N2CCN(C(c3ccccc3)c3ccccc3)CC2)C(=O)N1Cc1ccc(N2CCCC2=O)cc1 (stereo not drawn),7.08 µM (active),–
Cc1cccc(C)c1NC(=O)/C(C#N)=C/c1cccs1,11.2 µM (active),–
CC(=O)N[C@@H](Cc1c[nH]c2ccccc12)C(=O)OCc1cc(C(F)(F)F)cc(C(F)(F)F)c1,–,2.21% (inactive)
Cc1ccc(CCN2CC(C(=O)NC3CCCC3)CC2=O)cc1 (stereo not drawn),–,-15.5% (inactive)
CN(CCC(=O)O)S(=O)(=O)c1ccccc1,–,22.4% [at 11.4 µM] (inactive)
COC(=O)c1sccc1NC(=O)c1cc(-c2ccc(C)cc2)nc2ccccc12,3.98 µM (active),–
CN(C)Cc1ccccc1-c1ccc2ncnc(N3CCOCC3)c2c1,–,8.68% [at 2.29 µM] (inactive)

SMILES,AC50,"activity, negative = inhibition"
CN1CCN(c2ncnc3ccc(-c4cccc(C#N)c4)cc23)CC1,–,10.4% [at 2.29 µM] (inactive)
O=C(O)c1cc2c(cc1S(=O)(=O)O)[C@H]1[C@@H]([C@H]3[C@H]2[C@@]2(Cl)C(Cl)=C(Cl)[C@]3(Cl)C2(Cl)Cl)[C@]2(Cl)C(Cl)=C(Cl)[C@@]1(Cl)C2(Cl)Cl,–,-16.9% [at 11.4 µM] (inactive)
COc1ccc(/C=C/C(=O)c2ccoc2)cc1,28.2 µM (active),–
O=c1[nH]c(=O)n([C@@H]2C[C@H](O)[C@H](CO)O2)cc1C(F)(F)F,–,3.12% [at 25.6 µM] (inactive)
COc1ccc(NC(=O)C(c2ccc(OC)cc2)N(C)C(=O)CNC(C)=O)cc1 (stereo not drawn),–,-6.03% (inactive)
COc1cccc(-c2cc(C(F)(F)F)nc(N3CCOCC3)n2)c1,15.8 µM (active),–
Clc1ccccc1-c1ccc2ncnc(N3CCNCC3)c2c1,–,-9.02% [at 2.29 µM] (inactive)
CCN(CC)S(=O)(=O)c1ccc(OC)c(NC(=O)c2cc([N+](=O)[O-])ccc2Cl)c1,–,-23.8% (inactive)
CCCCCc1nc2c(C#N)c(-c3ccc(Cl)cc3)ccn2n1,3.55 µM (active),–
COCc1cc(=O)[nH]c2cc(NC(=O)C(F)(F)F)c(C)cc12,–,10.5% (inactive)
CC(Oc1ccc(Cl)cc1)c1ccnn1S(=O)(=O)c1ccccc1 (stereo not drawn),7.94 µM (active),–
COc1cc(-c2nnc(COC(=O)c3c4c(nc5ccccc35)CCCC4)o2)cc(OC)c1OC,2 µM (active),–
Cc1ccc(C)c(NC(=O)Cn2c([N+](=O)[O-])cnc2C)c1,–,-22.3% (inactive)
O=C(Nc1ccc(C(=O)Nc2ccc(C(=O)Nc3ccc(S(=O)(=O)O)c4cc(S(=O)(=O)O)cc(S(=O)(=O)O)c34)cc2)cc1)Nc1ccc(C(=O)Nc2ccc(C(=O)Nc3ccc(S(=O)(=O)O)c4cc(S(=O)(=O)O)cc(S(=O)(=O)O)c34)cc2)cc1,–,-1.99% (inactive)
Oc1c(C(O)(c2ccccc2)c2ccc3ccccc3c2O)ccc2ccccc12,0.794 µM (active),–
O=C(c1ccncc1)N1CCC2(CCN(Cc3nccs3)CC2)CC1,–,2.77% (inactive)
COc1ccc(COc2ccsc2C(=O)Nc2ccc(Cl)c(Cl)c2)cc1,2.82 µM (active),–
COc1ccc(C(=O)NC2(C(F)(F)F)C(=O)Nc3c2c(=O)[nH]c(=O)n3CCc2ccc(OC)c(OC)c2)cc1 (stereo not drawn),–,-20.4% (inactive)
COc1c(O[C@H]2O[C@@H](CO)[C@@H](O)[C@@H](O)[C@@H]2O)cc2c(c1OC)-c1ccc(SC)c(=O)cc1[C@H](NC(C)=O)CC2,–,-8.94% [at 25.6 µM] (inactive)
CC(C)(Oc1ccc(CCNC(=O)c2ccc(Cl)cc2)cc1)C(=O)O,–,-6.71% [at 25.6 µM] (inactive)
CC1CCN(C(NC(=O)c2ccco2)C(=O)c2ccccc2)CC1 (stereo not drawn),2.51 µM (active),–
CS(=O)(=O)N1CCC2(CCN(C(=O)Nc3cccc(C#N)c3)CC2)CC1,–,-1.38% (inactive)
COc1ccc(C2=NOC(C(=O)NCCN3CCOCC3)C2)cc1 (stereo not drawn),–,-10.2% (inactive)
COc1ccc(-n2c(=O)cnc3cnc(Oc4cccc(Cl)c4)nc32)cc1,–,-9.85% (inactive)
